Laboratory results reported in PubChem BioAssay (NCI).
This is part of a sample that, as a whole, favours compounds with a hit. Of some 83,000 tested, about 20% had one in any assay.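 Compound tested at a single concentration for 48 hours in 96-well plates; a percent growth value below 10 was scored as active.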 Unmarked numbers belong to inactive results. Calls of active or inactive are those of the source.

What was measured:
Experiment in all cases: NCI-60 one-dose screen, 48 h (100 = growth as untreated, 0 = no growth, -100 = all killed)
Settings in all cases: 10 µM unless noted
[1] = tested on: T-47D breast
[2] = tested on: BT-549 breast
[3] = tested on: MDA-MB-435 melanoma
[4] = tested on: SW-620 colon
[5] = tested on: MCF7 breast
[6] = tested on: HCT-116 colon
[7] = tested on: HCC-2998 colon
[8] = tested on: KM12 colon

SMILES	growth [1]	growth [2]	growth [3]	growth [4]	growth [5]	growth [6]	growth [7]	growth [8]
Fc1ccc2c(c1)c(-c1nc(-c3c[nH]c4ncccc34)cs1)cn2CCCN1CCCCC1	67.5%	88.8%	-20% (active)	-34.9% (active)	21.6%	45.3%	98.8%	68.3%
CCC(=O)c1c(C)[nH]c(C)c1C	104%	94%	95.1%	52.3%	61.1%	47.2%	114%	102%
COc1ccc(-c2nc(Nc3ccc(-c4nc5ccccc5[nH]4)cc3)nc(N3CCOCC3)n2)cc1	16.1%	5.16% (active)	-38% (active)	3.57% (active)	-44.3% (active)	4.8% (active)	-19.8% (active)	12.4%
COc1ccc2[nH]c(-c3ccc(Cl)cc3)cc(=O)c2c1	116%	92.9%	94.7%	98.2%	91.4%	102%	100%	98.8%
COc1cc2[nH]c(C(=O)c3cc(OC)c(OC)c(OC)c3)c(N)c2cc1C#CC1CC1	32.8%	53.4%	2.06% (active)	22.5%	17.6%	19.1%	66.1%	18%
CC(C)c1cc(C(=O)O)c(O)c(C(C)C)c1.CC(C)c1cc(C(=O)O)c(O)c(C(C)C)c1.[Mn]	82%	91.2%	108%	106%	104%	103%	134%	98.1%
O=P(O)(c1ccccc1)c1ccccc1I	84.5%	100%	104%	94.9%	96.6%	76.7%	107%	103%
CC(=O)O[C@H]1CC[C@@]2(C)C(=CC[C@@H]3[C@@H]2CC[C@]2(C)C(=O)N(O)C(=O)C[C@@H]32)C1	87.1%	91.9%	104%	72.6%	76%	76.3%	78.1%	71.8%
C=C(C)[C@@H]1CC[C@]2(C)[C@H](CC[C@@H]3[C@H]4[C@H]5OC[C@@]4(CCC5(C)C)CC[C@]32C)[C@@]1(C)CCCN	23%	93.8%	49.2%	-45.1% (active)	0.266% (active)	4.71% (active)	-68.4% (active)	23.9%
c1ccc2[nH]c(-c3cc(-c4ccc5c(c4)OCO5)n[nH]3)nc2c1	40%	34.5%	58%	61.3%	59.2%	51.7%	81.2%	28.2%
CCN(CC)c1ccc(/C=C/c2cc(C)c3ccccc3n2)cc1	44%	93.2%	-6.87% (active)	22.3%	21.2%	22.8%	62.4%	–
COc1cccc(-c2nn(-c3ccccc3)cc2-c2ccnc(NCCCN)c2)c1	59.1%	68.6%	-6.82% (active)	43.5%	41.8%	45.1%	65.6%	71.9%
C=C(C)[C@@H]1CC[C@]2(CN)CC[C@]3(C)[C@H](CC[C@@H]4[C@@](C)(CCCN)[C@H](C(=C)C)CC[C@]43C)[C@@H]12	88.6%	92.1%	96.2%	88.9%	71.8%	50.1%	77%	88.1%
COc1ccc(/C=C(\C#N)c2cc3ccccc3n2S(C)(=O)=O)cc1	96.2%	86%	6.05% (active)	70.1%	66.8%	82.9%	94%	69%
CC(c1ccccc1)N1C(=O)C(C2SC(=S)N(C(C)c3ccccc3)C2=O)SC1=S (configuration not stated)	73.2%	89.5%	57.2%	54.7%	25.8%	57%	107%	67.9%
CCOC(=O)N1CCN(CCCCOc2ccc(C(C)(C)CC)cc2)CC1	79.7%	82.3%	105%	101%	103%	70.8%	107%	95.6%

SMILES	growth [1]	growth [2]	growth [3]	growth [4]	growth [5]	growth [6]	growth [7]	growth [8]
Cc1cc(N(CCNc2ccnc3cc(Cl)ccc23)Cc2ccco2)nc(Cl)n1	-69.1% (active)	-78% (active)	30.1%	-35.6% (active)	-29.7% (active)	-96.8% (active)	62.2%	26.5%
CCN1CCN(c2nc(C)cc(N(CCCNc3ccnc4cc(Cl)ccc34)Cc3ccco3)n2)CC1	68.4%	54.5%	4.03% (active)	39.3%	32.3%	42.5%	88%	67.9%
COc1cc(-c2cc(-c3nc4ccc(F)cc4[nH]3)[nH]n2)cc(OC)c1OC	-21.3% (active)	6.58% (active)	5.65% (active)	52.1%	9.15% (active)	31.2%	66.6%	12.9%
COc1cccc(-c2nn(-c3ccccc3)cc2-c2ccnc(NCCNS(=O)(=O)c3ccc(C(F)(F)F)cc3)c2)c1	3.99% (active)	-29.3% (active)	13.2%	28.4%	11.1%	14.7%	13.7%	14.7%
O=C(/C=C/c1ccc2ccccc2c1)Nc1ncc(Cc2ccccc2)s1	25.7%	72.5%	66.1%	42.6%	50.3%	21%	92%	64.4%
COc1ccc(C(=O)/C=C/c2cc(-c3cc(OC)c(OC)c(OC)c3)n[nH]2)cc1OC	-2.5% (active)	-51.6% (active)	-71.6% (active)	-64% (active)	-39.6% (active)	-88.7% (active)	-77.2% (active)	-86.7% (active)
N#CC1=C(N)Oc2ccc3ccccc3c2C1c1ccccc1 (configuration not stated)	40.8%	19.8%	-21.6% (active)	28%	14.8%	19.4%	69.3%	24.5%
O=c1[nH]c2c3ccncc3cc(-c3cccc(Cl)c3)c2c2cnccc12	60.5%	22%	64.9%	58.3%	22.7%	-31.5% (active)	61.5%	34.7%
COc1cccc(-c2nn(-c3ccccc3)cc2-c2ccnc(NCCCNS(=O)(=O)c3cccc(F)c3)c2)c1	-1.01% (active)	24.3%	22.4%	39.9%	16%	18.4%	11.7%	24.5%
Clc1ccc2[nH]cc(-c3nc(-c4c[nH]c5ncccc45)cs3)c2c1	47.8%	59.3%	49.4%	18.1%	35%	23.7%	69.3%	23.3%
COc1ccc2nc(-c3c(-c4ccccc4)nc4ncccn34)[nH]c2c1	82.1%	110%	104%	108%	96.6%	97.1%	101%	111%
Cn1c(=O)c2c(ncn2CC(=O)Nc2ccc(S(N)(=O)=O)cc2)n(C)c1=O	93.2%	92.8%	108%	103%	98.6%	92.7%	114%	101%
CN(C)c1cccc2[nH]c(-c3[nH]ncc3Nc3ccnc(N)n3)nc12	-18.3% (active)	-31.5% (active)	-90% (active)	-5.42% (active)	-46.1% (active)	-40.8% (active)	-41.9% (active)	-31.8% (active)
Cc1cc(N2CCN(C)CC2)nc(N(CCNc2ccnc3cc(Cl)ccc23)Cc2ccco2)n1	40.4%	31.1%	-39.8% (active)	38.2%	17.1%	17.1%	92.7%	34.2%
O=C1OC(c2ccc(Cl)c(Cl)c2)=C/C1=C/c1cccc([N+](=O)[O-])c1	96.7%	111%	104%	102%	101%	86.5%	103%	104%
